Data taken from PubChem BioAssay (EPA / NIEHS).
Active and inactive are the calls of the source. How the source made its calls: active means hit-call score of the fitted dose curve at least 0.9, where 1 is the maximum; inactive means score below 0.9.

What was measured:
[1] = APR_HepG2_NuclearSize_24hr: Apredica 24-hour HepG2 Assay for Nuclear Size (AID 2282907); details: high-content imaging, actives raise or lower the signal
Outline: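 HepG2 cells exposed 24 h to compounds at 0.39–200 uM (0.5% DMSO), fixed, Hoechst 33342 stained and imaged at 20x; nuclear diameter measured by automated image analysis, fitted bidirectionally against DMSO controls.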

[2] = APR_HepG2_CellLoss_24hr: Apredica 24-hour HepG2 Assay for Cell Loss (AID 2282908); details: high-content imaging
Outline: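 HepG2 cells exposed 24 hr to 0.39–200 uM compound in duplicate at 0.5% v/v final DMSO. Cells fixed in 3.7% formaldehyde and Hoechst 33342-stained. Cell number came from nuclear imaging at 20x. Bidirectional fit versus DMSO.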

[3] = APR_HepG2_MicrotubuleCSK_24hr: Apredica 24-hour HepG2 Assay for Microtubule CSK Stabilty (AID 2282909); details: HepG2 microtubule cytoskeleton imaging, actives raise or lower the signal
Outline: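 HepG2 cells were treated 24 hr with compound at 0.39–200 uM in duplicate (0.5% DMSO final), then fixed and permeabilized. Alpha-tubulin immunofluorescence was imaged by high-content microscopy, with bidirectional fitting against DMSO and taxol as positive control.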

[4] = APR_HepG2_MitoticArrest_24hr: Apredica 24-hour HepG2 Assay for Mitotic Arrest (AID 2282910); details: high-content imaging, actives raise or lower the signal
Outline: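 Compounds are dosed onto HepG2 cells across ten concentrations up to 200 uM for 24 hr. Cells are then fixed in 3.7% formaldehyde, permeabilised, and labelled for phospho-histone H3 and nuclei; images are scored by cell cycle analysis and fitted bidirectionally relative to DMSO.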

[5] = APR_HepG2_MitoMembPot_24hr: Apredica 24-hour HepG2 Assay for Mitochondrial Membrane Potential (AID 2282911); details: imaging, actives raise or lower the signal
Outline: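 Human hepatoma HepG2 cultures received ten compound concentrations up to 200 uM for 24 hr. Membrane-potential dye signal, captured by automated fluorescence microscopy, was scored for gain or loss against DMSO controls.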

[6] = APR_HepG2_MitoMass_24hr: Apredica 24-hour HepG2 Assay for Mitochondrial Mass (AID 2282912); details: high-content imaging, actives raise or lower the signal
Outline: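 HepG2 cells exposed 24 hr to 0.39–200 uM compound, 0.5% v/v DMSO, in duplicate. Stained before fixation with 250 nM MitoTracker Red CMXRos for 30 min, then imaged at 20x with Hoechst nuclei. Fitted in both directions against DMSO.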

[7] = APR_HepG2_p53Act_24hr: Apredica 24-hour HepG2 Assay for p53 Activation (AID 2282913); details: high-content imaging, actives raise or lower the signal;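 further: p53 protein immunofluorescence averaged per cell in HepG2 with Hoechst nuclei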
Outline: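 Automated fluorescence imaging quantifies p53 immunostaining in HepG2 cells after a 24 hr exposure (0.39–200 uM, duplicate, 0.5% DMSO). Nuclei are located by Hoechst 33342 staining.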

[8] = APR_HepG2_CellCycleArrest_72hr: Apredica 72-hour HepG2 Assay for Cell Cycle Arrest (AID 2282914); details: high-content imaging, actives raise or lower the signal
Outline: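 Cell cycle arrest in HepG2 was scored from nuclear DNA content after 72 hr compound treatment (0.39–200 uM). Activity, either gain or loss, was fitted against the DMSO baseline.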

[9] = APR_HepG2_CellLoss_72hr: Apredica 72-hour HepG2 Assay for Cell Loss (AID 2282915); details: high-content imaging
Outline: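 Cell number comes from Hoechst 33342-labelled nuclei, imaged at 20x after 3.7% formaldehyde fixation. Dosing was 0.39–200 uM, ten concentrations in duplicate, 0.5% DMSO final, for 72 h. Bidirectional fit relative to DMSO baseline.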

[10] = APR_HepG2_P-H2AX_72hr: Apredica 72-hour HepG2 Assay for H2AX Phosphorylation (AID 2282916); details: imaging, actives raise or lower the signal;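 further: phospho-histone H2A.x immunostain intensity per cell marking DNA damage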
Outline: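 HepG2 cells treated 72 h at 0.39–200 uM, 0.5% DMSO final, duplicates. Formaldehyde-fixed, Triton-permeabilised, immunostained for phospho-H2A.x with Hoechst; fluorescence imaged at 20x, bidirectional fit versus DMSO.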

[11] = APR_HepG2_MitoMembPot_72hr: Apredica 72-hour HepG2 Assay for Mitochondrial Membrane Potential (AID 2282917); details: imaging, actives raise or lower the signal
Outline: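 Membrane potential read by MitoTracker Red CMXRos (250 nM, 30 min, pre-fixation) fluorescence imaging of HepG2 after 72 hr exposure. Ten concentrations, 0.39–200 uM, duplicate wells, 0.5% DMSO; fitted in both directions against DMSO baseline.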

[12] = APR_HepG2_MitoticArrest_72hr: Apredica 72-hour HepG2 Assay for Mitotic Arrest (AID 2282918); details: high-content imaging, actives raise or lower the signal
Outline: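 Mitotic arrest in HepG2 is scored from phospho-histone H3 staining after 72 hr dosing across 0.39–200 uM, with DMSO at 0.5% v/v. Nuclei are identified by Hoechst 33342 and fluorescence intensity is quantified per cell.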

[13] = APR_HepG2_MicrotubuleCSK_72hr: Apredica 72-hour HepG2 Assay for Microtubule CSK Stabilty (AID 2282919); details: HepG2 microtubule cytoskeleton, high-content imaging, actives raise or lower the signal
Outline: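 Read-out is tubulin fluorescence intensity from high-content imaging of HepG2 cells, with nuclei identified by Hoechst 33342. Treatment lasts 72 h at 0.39–200 uM, and curves are fitted bidirectionally against the DMSO negative control.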

[14] = APR_HepG2_P-H2AX_24hr: Apredica 24-hour HepG2 Assay for H2AX Phosphorylation (AID 2282920); details: high-content imaging, actives raise or lower the signal
Outline: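 Signal comes from a FITC-labeled secondary detecting phospho-histone H2A.x in fixed HepG2 cells, quantified by automated imaging at 20x. Dosing ran 24 hr across 0.39–200 uM with 0.5% v/v DMSO.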

[15] = APR_HepG2_StressKinase_72hr: Apredica 72-hour HepG2 Assay for Stress Kinase (AID 2282921); details: HepG2 stress kinase (phospho-c-Jun) imaging, actives raise or lower the signal
Outline: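 HepG2 cells treated 72 hr with 0.39–200 uM compound, 0.5% v/v DMSO, duplicate wells. After formaldehyde fixation and Triton permeabilization, stained with anti-phospho-c-Jun (1:500) and Cy3 secondary, imaged at 20x. Fitted in both directions against DMSO.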

[16] = APR_HepG2_StressKinase_24hr: Apredica 24-hour HepG2 Assay for Stress Kinase (AID 2282922); details: HepG2 stress kinase (phospho-c-Jun) imaging, actives raise or lower the signal
Outline: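 HepG2, 24 hr dosing, 0.39–200 uM in duplicate, 0.5% DMSO; formaldehyde fix (3.7%), 0.5% Triton X-100; anti-phospho-c-Jun + Cy3 secondary, Hoechst counterstain; ArrayScan imaging; bidirectional curve fit vs DMSO baseline.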

[17] = APR_HepG2_p53Act_72hr: Apredica 72-hour HepG2 Assay for p53 Activation (AID 2282923); details: high-content imaging, actives raise or lower the signal;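 further: average cellular p53 protein immunofluorescence intensity in HepG2 cells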
Outline: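 HepG2 cells exposed 72 h to 0.39–200 uM in 0.5% DMSO, duplicates. Fixed, permeabilized cells immunostained for p53 (Cy5) with Hoechst; imaged at 20x, fluorescence analyzed bidirectionally against DMSO.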

[18] = APR_HepG2_MitoMass_72hr: Apredica 72-hour HepG2 Assay for Mitochondrial Mass (AID 2282924); details: high-content imaging, actives raise or lower the signal;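 further: MitoTracker Red CMXRos stain intensity per cell imaged as mitochondrial mass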
Outline: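 HepG2, 72 hr cmpd, 10 conc 0.39–200 uM in dup, DMSO 0.5% v/v. MitoTracker Red CMXRos 250 nM 30 min pre-fix; formaldehyde 3.7% fix 30 min RT. HCS imaging, gain/loss fit vs DMSO.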

[19] = APR_HepG2_CellCycleArrest_24hr: Apredica 24-hour HepG2 Assay for Cell Cycle Arrest (AID 2282905); details: imaging, actives raise or lower the signal;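 further: cell cycle arrest scored as ratio of 2N to 4N nuclear DNA content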
Outline: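 Compounds at 0.39–200 uM (0.5% DMSO) for 24 h, then fixed and Hoechst 33342 stained. Cell-cycle analysis of nuclear DNA content by high-content imaging, fitted bidirectionally versus DMSO.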

## O=C(O)CCCCC(=O)O
[1]
  outcome: inactive
[2]
  outcome: inactive
[3]
  outcome: inactive
[4]
  outcome: inactive
[5]
  outcome: inactive
[6]
  outcome: inactive
[7]
  outcome: inactive
[8]
  outcome: inactive
[9]
  outcome: inactive
[10]
  outcome: inactive
[11]
  outcome: inactive
[12]
  outcome: inactive
[13]
  outcome: inactive
[14]
  outcome: inactive
[15]
  outcome: inactive
[16]
  outcome: inactive
[17]
  outcome: inactive
[18]
  outcome: inactive

## Oc1ccc2c(c1)OC[C@@H](N1CCC(O)(c3ccc(F)cc3)CC1)[C@H]2O
[1]
  outcome: inactive
[2]
  outcome: inactive
[3]
  outcome: inactive
[4]
  outcome: inactive
[5]
  AC50: 58.7 µM (active)
[6]
  outcome: inactive
[7]
  outcome: inactive
[8]
  outcome: inactive
[9]
  outcome: inactive
[10]
  outcome: inactive
[11]
  outcome: inactive
[12]
  outcome: inactive
[13]
  outcome: inactive
[14]
  outcome: inactive
[15]
  outcome: inactive
[16]
  outcome: inactive
[17]
  outcome: inactive
[18]
  outcome: inactive

## Cc1ccc(Cl)cc1
[1]
  outcome: inactive
[2]
  outcome: inactive
[3]
  outcome: inactive
[4]
  outcome: inactive
[5]
  outcome: inactive
[6]
  outcome: inactive
[7]
  outcome: inactive
[8]
  outcome: inactive
[9]
  outcome: inactive
[10]
  outcome: inactive
[12]
  outcome: inactive
[13]
  outcome: inactive
[14]
  outcome: inactive
[15]
  outcome: inactive
[16]
  outcome: inactive
[17]
  outcome: inactive
[18]
  outcome: inactive

## Cc1ccc(N(C)C)cc1
[19]
  outcome: inactive
[1]
  outcome: inactive
[2]
  outcome: inactive
[3]
  outcome: inactive
[4]
  outcome: inactive
[5]
  outcome: inactive
[6]
  outcome: inactive
[7]
  outcome: inactive
[8]
  outcome: inactive
[9]
  outcome: inactive
[10]
  outcome: inactive
[12]
  outcome: inactive
[13]
  outcome: inactive
[14]
  outcome: inactive
[15]
  outcome: inactive
[16]
  outcome: inactive
[17]
  outcome: inactive
[18]
  outcome: inactive

## CCCCCCCCCCCCCCCCCC(=O)O
[19]
  outcome: inactive
[1]
  outcome: inactive
[2]
  outcome: inactive
[3]
  outcome: inactive
[4]
  outcome: inactive
[5]
  outcome: inactive
[6]
  outcome: inactive
[7]
  outcome: inactive
[8]
  outcome: inactive
[9]
  outcome: inactive
[10]
  outcome: inactive
[12]
  AC50: 49.9 µM (active)
[13]
  outcome: inactive
[14]
  outcome: inactive
[15]
  outcome: inactive
[16]
  outcome: inactive
[17]
  outcome: inactive
[18]
  outcome: inactive

## CCNc1cccc(C)c1
[1]
  outcome: inactive
[2]
  outcome: inactive
[3]
  outcome: inactive
[4]
  outcome: inactive
[5]
  outcome: inactive
[6]
  outcome: inactive
[7]
  outcome: inactive
[8]
  outcome: inactive
[9]
  outcome: inactive
[10]
  outcome: inactive
[12]
  outcome: inactive
[13]
  outcome: inactive
[14]
  outcome: inactive
[15]
  outcome: inactive
[16]
  outcome: inactive
[17]
  outcome: inactive
[18]
  outcome: inactive

## Cc1cccc([N+](=O)[O-])c1C
[1]
  outcome: inactive
[2]
  outcome: inactive
[3]
  outcome: inactive
[4]
  outcome: inactive
[5]
  outcome: inactive
[6]
  outcome: inactive
[7]
  outcome: inactive
[8]
  outcome: inactive
[9]
  outcome: inactive
[10]
  outcome: inactive
[12]
  outcome: inactive
[13]
  outcome: inactive
[14]
  outcome: inactive
[15]
  outcome: inactive
[16]
  outcome: inactive
[17]
  outcome: inactive
[18]
  outcome: inactive

## NCC1(Cc2noc(=O)[nH]2)CCCCC1
[1]
  outcome: inactive
[2]
  outcome: inactive
[3]
  outcome: inactive
[4]
  outcome: inactive
[5]
  outcome: inactive
[6]
  outcome: inactive
[7]
  outcome: inactive
[8]
  outcome: inactive
[9]
  outcome: inactive
[10]
  outcome: inactive
[11]
  outcome: inactive
[12]
  outcome: inactive
[13]
  outcome: inactive
[14]
  outcome: inactive
[15]
  outcome: inactive
[16]
  outcome: inactive
[17]
  outcome: inactive
[18]
  outcome: inactive

## CCCCCCCCCCO
[1]
  outcome: inactive
[2]
  outcome: inactive
[3]
  outcome: inactive
[4]
  outcome: inactive
[5]
  outcome: inactive
[6]
  outcome: inactive
[7]
  outcome: inactive
[8]
  outcome: inactive
[9]
  outcome: inactive
[10]
  outcome: inactive
[12]
  outcome: inactive
[13]
  outcome: inactive
[14]
  outcome: inactive
[15]
  outcome: inactive
[16]
  outcome: inactive
[17]
  outcome: inactive
[18]
  outcome: inactive
